Assay outcomes from PubChem.
Shown are actives, neighbours in structure and some others; about 6.9% of the full set was active somewhere.
PLK1 PBD block – PLK1 (human) polo-box domain binding inhibition; P53350; Plk1 PBD binding of FITC phosphopeptide, fluorescence polarization; Potency, µM, inactives show max response, negative = inhibition, actives largely listed as inhibitors; actives 2.8% (n = 360,000); AID 720504; note: series mostly up to about 57 µM; % is set by controls: 0 for no effect and ±100 for the full control effect; nearly all actives have a fitted effect of over 65% in size
VDR inh – inhibitors of human vitamin D receptor; P11473; VDR-SRC2-3 peptide fluorescence polarization, 2 h; Potency, µM, without a hit: max response, negative = inhibition, actives largely listed as inhibitors; actives 0.93% (n = 400,000); note: % is set by controls: 0 for no effect and ±100 for the full control effect
Target sequence (P11473 whole entry, looked up): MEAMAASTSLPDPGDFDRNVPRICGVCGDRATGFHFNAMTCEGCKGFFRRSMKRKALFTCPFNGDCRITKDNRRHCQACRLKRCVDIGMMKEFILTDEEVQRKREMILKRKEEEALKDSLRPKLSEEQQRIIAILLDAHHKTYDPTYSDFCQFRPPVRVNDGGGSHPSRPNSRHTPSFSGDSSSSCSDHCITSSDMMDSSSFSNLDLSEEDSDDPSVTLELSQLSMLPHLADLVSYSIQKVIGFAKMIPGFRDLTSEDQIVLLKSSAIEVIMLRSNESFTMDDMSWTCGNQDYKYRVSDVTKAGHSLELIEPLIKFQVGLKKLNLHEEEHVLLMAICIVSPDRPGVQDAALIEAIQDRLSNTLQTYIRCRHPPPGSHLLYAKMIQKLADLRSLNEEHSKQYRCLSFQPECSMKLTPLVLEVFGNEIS
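The screen uses fluorescence polarization to detect compounds that interfere with recruitment of the SRC2-3 coactivator peptide to VDR; plates are read after 2 h at room temperature.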
HP1b binding inh – inhibitors of HP1-beta chromodomain binding to methylated histone tails. P83916. AlphaScreen HP1-beta / biotin-H3K9me3 peptide binding. actives 0.56% (n = 390,000). Potency, µM (highest dose often 114 µM), without a hit: top-dose activity change, negative = inhibition, hits mostly inhibitors; note: nearly all actives have a fitted effect of over 70% in size
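AlphaScreen: HP1-beta (50 nM) preformed 30 min with biotin-H3(1-18)K9me3 peptide (50 nM) in PBS pH 7.4, 0.01% Tween-20. Compound added for 30 min at RT, then streptavidin donor/nickel chelate acceptor beads (10 ug/mL) for 30 min.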
L3MBTL1 block – L3MBTL1 (human) inhibition; Q9Y468; AlphaScreen L3MBTL1–H3K9me1 peptide binding; Potency, µM (doses to about 57.1 µM), for inactives: at the highest dose activity, negative = inhibition, most hits filed as inhibitors; actives 0.66% (n = 230,000); AID 485360; note: % is set by controls: 0 for no effect and ±100 for the full control effect; nearly all actives have a fitted effect of over 60% in size
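AlphaScreen assay: L3MBTL1 (50 nM final) was preincubated 30 min at room temperature with biotinylated H3(1-15)K9me1 peptide (75 nM final), then 30 min with library compounds; streptavidin donor and nickel chelate acceptor beads (10 ug/mL final) added, 30 min dark.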
BAZ2B inh – inhibitors of human BAZ2B bromodomain | Q9UIF8 | AlphaScreen BAZ2B-H3K14Ac peptide displacement | Potency, µM (titrated, usually from 114 µM), without a hit: top-dose activity change, negative = inhibition, hits mostly inhibitors | actives 4.4% (n = 360,000) | AID 504333; note: % is set by controls: 0 for no effect and ±100 for the full control effect; nearly all actives have a fitted effect of over 60% in size
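AlphaScreen displacement: compounds (up to 110uM) incubated 30 min at room temperature with a preformed 50 nM BAZ2B/50 nM biotinylated H3K14Ac peptide complex in PBS pH 7.4 with Tween-20. Donor and acceptor beads at 10 ug/mL final added, 20 min light-protected before reading.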
JMJD2A Tudor – JMJD2A Tudor domain (human) inhibition; Potency, µM (titrated, usually from 114 µM), inactives show top-dose activity change, negative = inhibition, most hits filed as inhibitors; actives 4.4% (n = 390,000); O75164; AID 504339; AlphaScreen JMJD2A-Tudor / H3K4me3 peptide binding; note: % is set by controls: 0 for no effect and ±100 for the full control effect; nearly all actives have a fitted effect of over 50% in size
* = called active by the depositor; ? = inconclusive; · = not tested or not shown; [ ] = another dose, or the depositor's remark. Calls come from the whole dose curve; as a rule, active = well fitted curve in the direction sought with a large enough effect; inconclusive = small, poorly fitted or top-dose-only effect, or another doubt; inactive = no such curve, though single readings can be large; an effect the other way counts as inactive or inconclusive. Potency is the fitted concentration of half-maximal effect.

SMILES | PLK1 PBD block | VDR inh | HP1b binding inh | L3MBTL1 block | BAZ2B inh | JMJD2A Tudor
CCC1(c2ccc(F)cc2)NC(=O)N(CC(=O)NCc2ccccc2Cl)C1=O (stereo unspecified) | -7.9% | -19.2% | 35.3% | · | -2.4% | -6.7%
COc1ccc(N=N/C(=C\O)C(=O)c2cccs2)cc1 | -13.8% | -8.1% | ? | ? | 11.2µM* | 15.8µM*
Cn1c(=O)c([N+](=O)[O-])c(-n2cnc3ccccc32)c2ccccc21 | -10.7% | 20µM* | 24.2% | -4.4% | -14.0% | -22.1%
COc1ccccc1Nc1ccc(NS(=O)(=O)c2ccc(C(C)=O)cc2)cc1 | -8.7% | 13.2% | ? | · | ? | 39.8µM*
C#CCOCCOCCOCCNc1nc(N2CCN(C(=O)[C@H](Cc3ccc(O)cc3)n3cc([C@@H](N)C(C)CC)nn3)CC2)nc(N2CCN(C(=O)[C@H](Cc3cc4ccccc4[nH]3)n3cc([C@@H](N)C(C)CC)nn3)CC2)n1 (stereo partly specified) | -11.1% | -2.8% | -29.6% | ? | 28.2µM* | 44.7µM*
O=C(OCC(=O)N1CCc2ccccc21)c1ccc[nH]c1=O | -9.5% | -5.3% | 0.0% | 0.7% | -10.1% | 14.1µM*
O=C(CN1C(=O)NC2(CCc3ccccc32)C1=O)Nc1ccc(Cl)cc1F (stereo unspecified) | 1.5% | · | · | · | · | ·
COC(=O)c1scc(-c2ccc(C)cc2)c1S(=O)(=O)Nc1ccc(NC(C)=O)cc1 | · | -1.9% | -1.5% | · | -14.5% | -11.3%
COc1ccc(S(=O)(=O)NNC(=O)Cc2csc(C)n2)cc1[N+](=O)[O-] | -10.4% | 2.9% | 4.0% | ? | 79.4µM* | ?
Cc1c(C(=O)Nc2ccc(F)cc2)oc2ccc(S(=O)(=O)N3CCCCCC3)cc12 | · | 6.2% | -16.1% | · | -7.0% | -19.0%
CC(C)Oc1cccc(C(=O)NC(=S)Nc2ccc(N3CCN(C)CC3)cc2)c1 | -16.0% | -10.3% | ? | -16.1% | 39.8µM* | 50.1µM*
CCN(CC)CCOC(=O)c1cccc(Cl)c1 | 0.9% | 19.7% | 24.7% | 1.6% | -6.7% | 0.8%
CCN(c1ncnc2c1c(-c1ccccc1)cn2-c1ccccc1)C1CCCCC1 | · | 1.3% | 17.4% | · | -16.9% | -20.8%
COc1ccc(NCc2ccc(OC)c(Cn3ccnc3)c2)c(OC)c1 | 2.9% | ? | ? | · | 50.1µM* | 39.8µM*
c1ccc(Nc2nc(N3CCNCC3)nc(N3CCOCC3)n2)cc1 | -2.0% | -0.4% | -21.0% | 0.2% | -11.5% | -28.1%
Cc1cc(C(=O)O)c(C)n1-c1ccccc1 | -1.9% | -11.9% | 6.2% | · | 10.0% | -23.5%
O=C(CNC(=O)c1cccc(Cl)c1)OC(C(=O)Nc1cc(C(F)(F)F)ccc1Cl)c1ccccc1 (stereo unspecified) | · | · | · | · | · | -20.5%
COc1cc(C)c(CC/C(C)=C/C=C/C(C)=O)c(C)c1C | · | 79.4µM* | · | · | · | ·
CC(C)NC(=O)C1(C)CCCCN1Cc1ccc(OCc2ccccc2)cc1 (stereo unspecified) | -2.4% | · | · | · | · | ·
COc1ccc(/C=C/C(=O)Nc2ccccc2)cc1S(=O)(=O)N1CCOCC1 | -4.0% | 3.2% | 27.0% | -1.1% | -12.2% | -23.2%
CC(=O)c1ccc(NC(=O)CN2C(=O)/C(=C/C(C)=C/c3ccccc3)SC2=S)cc1 | -21.3% | -3.5% | -6.8% | 1.6% | -12.5% | -27.9%
Cc1csc(Nc2ccc(C(=O)O)cc2)n1 | 3.9% | 2.6% | 33.7% | 0.3% | -2.4% | 10.9%
Cc1ccc(Cl)cc1N1CCN(C(c2ccc(F)cc2)c2nnc(-c3ccccc3)o2)CC1 (stereo unspecified) | · | -18.0% | 11.8% | · | -18.9% | ?
CC(=O)c1ccc(S(=O)(=O)Nc2ccc(-c3cn4c(C)csc4n3)cc2)cc1 | · | 25.1µM* | 6.6%[57 µM] | · | ? | ?
CC(C)C(=O)NC(=S)/C=C1/N(C)c2ccccc2C1(C)C | -26.6% | -4.1% | 50.1µM* | -13.0% | 31.6µM* | 39.8µM*
S=C(NN=C1C2CC3CC(C2)CC1C3)Nc1ccccc1 | -22.3% | -14.5% | ? | · | ? | 50.1µM*
